Results published in PubChem BioAssay (NCATS).
Records with an inconclusive call do not appear. Entries that show only a call come without a potency. Unmarked numbers belong to inactive results. Active and inactive are the calls of the source. Calls follow the shape of the dose curve; as a rule, active = well fitted cell-killing curve with a large enough effect; inconclusive = small, poorly fitted or top-dose-only effect; inactive = no such curve, though single readings can be large or run the other way.

Assay: qHTS of pediatric cancer cell lines to identify multiple opportunities for drug repurposing: Primary screen for MG 63 (6-TG R) cells (AID 1347105); also: nearly all actives have a fitted effect of over 50% in size
Details: MG 63 (6-TG R) viability, CellTiter-Glo, 48 h; series mostly up to 46 µM
Text: Drug repurposing or repositioning has been offered as a strategy for drug development in oncology programs. This approach has special potential for childhood cancers and other rare or orphan diseases, where the expected return on new drug development has been a disincentive to pharmaceuticals. […] In this project we exploit the poly-pharmacology of drugs to discover new indications via phenotypic screening of a panel of 19 well-characterized cell lines derived from solid tumors seen in children and adolescents. The goal is to identify approved drugs with previously unrecognized anticancer properties that has the potential to reveal new mechanisms and biological processes involved in carcinogenesis or drug resistance. We employed a titration-based paradigm (quantitative high-throughput screening or qHTS), where all compounds were tested at multiple concentrations for their effect on cell viability. Concentration-response curves (CRCs) were derived directly from the primary screen, and both potency and efficacy values were used to identify compounds with robust bioactivity profiles. We screened the NIH Chemical Genomics Center (NCGC) Pharmaceutical Collection (NPC) and Mechanism Interrogation Plate (MIPE) small molecule collections of approved and investigational compounds against these cell lines; and measured metabolically active cells after 48 hours of compound treatment as a proxy for cell viability. […] Assay Submitter: Nathalia J. Martinez, National Center for Advancing Translational Sciences, National Institutes of Health, Rockville, MD, USA; email: natalia.martinez@nih.gov Shen, M et al. Quantitative high-throughput phenotypic screening of pediatric cancer cell lines identifies multiple opportunities for drug repurposing. Oncotarget 2017 Dec 19;9(4):4758-4772. PMID 29435139.
The cells were obtained from University of North Carolina (UNC), Pediatric Preclinical Testing Program (PPT), and Coriell Institute (CI). qHTS cell viability assay: Cells were assayed in growth media at a density of 500-1,000 cells/well. Five microliters of cells were dispensed into 1,536-well, white, solid-bottom, TC-treated plates (Greiner Bio One) using a multidrop dispenser and incubated at 37 degrees C, 5% CO2, under a humidified atmosphere for 5 hours. Twenty-three nanoliters of compounds and controls (neutral control DMSO or positive control bortezomib at final concentration of 2.3 µM) were subsequently transferred by Kalypsys pintool. For primary screens, the MIPE collection was tested at 11-point dilutions (final concentrations range from 0.78 nM to 46 µM) and the NPC collection at 8-point dilutions (final concentrations range from 0.59 nM to 46 µM). Compounds tested in follow-up screens were assayed at 11-point dilutions. Cells were incubated for 48 hours, followed by addition of 3 µL of CellTiter-Glo (Promega). After a 15 min incubation at room temperature, samples were analyzed for luminescence intensity using a ViewLux High-throughput CCD imager equipped with clear filters.
Potency is read from the fitted curve at half-maximal effect.

Row | Structure (SMILES) | Potency | activity change, negative = cytotoxic
1 | CCC(=C(CC)c1ccc(O)cc1)c1ccc(O)cc1 | 18.7 µM (active) | 
2 | COc1ccc(-c2nc3ccc(C4=NNC(=O)CC4C)cc3[nH]2)cc1 (stereo not given) | inactive | 
3 | C[C@@H]1[C@H](O)[C@@H](C)C=CC=CC=CC=CC=CC=CC=C[C@H](O[C@@H]2O[C@H](C)[C@H](O)[C@H](N)[C@@H]2O)C[C@@H]2O[C@](O)(C[C@@H](O)C[C@@H](O)[C@H](O)CC[C@@H](O)C[C@@H](O)CC(=O)O[C@H]1C)C[C@H](O)[C@@H]2C(=O)O | inactive | 
4 | Fc1ccc(CNc2ncnc3ccc(F)cc23)cc1 | inactive | 
5 | Fc1ccc(C(c2ccc(F)cc2)N2CCN(CC=Cc3ccccc3)CC2)cc1 | inactive | 
6 | C=CC[N+]1([C@H]2C[C@H]3[C@@H]4CC[C@H]5C[C@H](O)[C@@H](N6CCOCC6)C[C@]5(C)[C@@H]4CC[C@]3(C)[C@H]2OC(C)=O)CCCC1 | inactive | 
7 | CNC(=O)c1cc(Oc2ccc(NC(=O)Nc3ccc(Cl)c(C(F)(F)F)c3)c(F)c2)ccn1 | 23.5 µM (active) | 
8 | CO[C@H]1C=CO[C@@]2(C)Oc3c(C)c(O)c4c(O)c(c(C=NN5CCN(C)CC5)c(O)c4c3C2=O)NC(=O)C(C)=CC=C[C@H](C)[C@H](O)[C@@H](C)[C@@H](O)[C@@H](C)[C@H](OC(C)=O)[C@H]1C |  | -12.4% [at 9.22 µM]
9 | CCNC(=O)Nc1ccc(Oc2ncnc(N)c2C=NOC)cc1Cl | inactive | 
10 | Cc1ccccc1C(C(=O)NC1CCCCC1)N(C(=O)CNc1ccc(C#N)cc1)c1cccc(F)c1 (stereo not given) | inactive | 
11 | CC(=O)OCC(=O)[C@@]1(O)CC[C@H]2[C@@H]3CCC4=CC(=O)C=C[C@]4(C)[C@@H]3[C@@H](O)C[C@@]21C | inactive | 
12 | CC(C)Oc1cc(Nc2nc(N[C@@H](C)c3ccc(F)cn3)ncc2Cl)[nH]n1 | 5.9 µM (active) | 
13 | CN(C)N=Nc1nc[nH]c1C(N)=O | inactive | 
14 | Cc1csc(-c2nnc(Nc3ccc(Oc4ncccc4-c4ccnc(N)n4)cc3)c3ccccc23)c1 | inactive | 
15 | CN1[C@H]2CC[C@H]1CC(OC(=O)c1c[nH]c3ccccc13)C2 (stereo not given in full) | inactive | 
16 | CCOC(=O)[C@H](CCc1ccccc1)N[C@@H](C)C(=O)N1CCCC1C(=O)O (stereo not given in full) | inactive | 
17 | C[C@@H]1O[C@@H](O[C@H]2CC[C@@]3(C)[C@H](CC[C@@H]4[C@H]3C[C@@H](O)[C@]3(C)[C@@H](C5=CC(=O)OC5)CC[C@]43O)C2)C[C@H](O)[C@@H]1O[C@H]1C[C@H](O)[C@H](O[C@H]2C[C@H](O)[C@@H](O)[C@@H](C)O2)[C@H](C)O1 (stereo in doubt) | 0.0679 µM (active) | 
18 | COc1ccc2c(c1)CC[C@H]1[C@@H]2CC[C@]2(C)[C@@H](NCCCCCCN3C(=O)C=CC3=O)CC[C@H]12 | inactive | 
19 | Cc1c(-c2cccc3c(CCCOc4cccc5ccccc45)c(C(=O)O)n(Cc4cccnc4)c23)c(COc2ccc(N3CCN([S+](=O)([O-])N(C)C)CC3)cc2)nn1C | 23.5 µM (active) | 
20 | Cc1cc(NC(=O)Nc2ccc(N(C)C)cc2)c2cc(F)cc(F)c2n1 | inactive | 

Row | Structure (SMILES) | Potency | activity change, negative = cytotoxic
21 | O=S(=O)(NCCNCC=Cc1ccc(Br)cc1)c1cccc2cnccc12 | 14.8 µM (active) | 
22 | CN1CCN2c3ncccc3Cc3ccccc3C2C1 (stereo not given) | inactive | 
23 | N[C@@H](CC(=O)N1CCn2c(nnc2C(F)(F)F)C1)Cc1cc(F)c(F)cc1F | inactive | 
24 | Cc1cnc(-c2cc(N3CCN(C(=O)CCS(C)(=O)=O)CC3)ncc2Cl)c(C)c1 | inactive | 
25 | COc1cc2c(cc1OC)[C@@H]1Cc3ccc(OC)c(OC)c3CN1CC2 | inactive | 
26 | O=C1CN2Cc3c(ccc(Cl)c3Cl)N=C2N1 | inactive | 
27 | CNc1nc(-c2ccc3c(N)n[nH]c3c2)cc(N2C[C@@H](C(=O)NC3CCCCC3)CC[C@@H]2C)n1 | 3.72 µM (active) | 
28 | COc1ccc(CCN(C)CCCOc2ccc(S(=O)(=O)c3[nH]c4ccccc4c3C(C)C)cc2)cc1OC | inactive | 
29 | O=C(O)c1nc(=O)[nH]c(=O)[nH]1 | inactive | 
30 | CCOC(=O)[C@@H](N)CCC(=O)N[C@@H](CSCc1ccccc1)C(=O)N[C@@H](C(=O)OCC)c1ccccc1 | inactive | 
31 | NC(N)=Nc1nc(CSCCC(N)=NS(N)(=O)=O)cs1 | inactive | 
32 | O=C(O)C1=CO[C@@H](O[C@@H]2O[C@H](CO)[C@H](O)[C@H](O)[C@H]2O)[C@@H]2C(CO)=CC[C@H]12 | inactive | 
33 | NC(=O)c1nnn(Cc2cc(Cl)c(C(=O)c3ccc(Cl)cc3)c(Cl)c2)c1N | inactive | 
34 | COc1cc(N2CCN(C)CC2)ccc1Nc1nc(N)c(C(=O)c2c(Cl)cccc2Cl)s1 | inactive | 
35 | Cc1nc(C(=O)NCC(=O)O)c(O)c2ccc(Oc3ccccc3)cc12 | inactive | 
36 | C[C@@H](N)c1ccc(C(=O)Nc2ccnc3[nH]ccc23)cc1 | inactive | 
37 | CO[C@H]1/C=C\O[C@@]2(C)Oc3c(C)c(O)c4c(O)c(c(C=NN5CCN(C6CCCC6)CC5)c(O)c4c3C2=O)NC(=O)C(C)=CC=C[C@H](C)[C@H](O)[C@@H](C)[C@@H](O)[C@@H](C)[C@H](OC(C)=O)[C@H]1C | 0.59 µM (active) | 
38 | CN[C@@H]1[C@@H](O)[C@@H](O[C@@H]2[C@@H](O)[C@H](O[C@H]3O[C@H](CN)[C@@H](O)[C@H](O)[C@@H]3O)[C@@H](N)C[C@@H]2NC(=O)[C@@H](O)CN)OC[C@]1(C)O | inactive | 
39 | CC(C)C[C@@H](N)[C@H](O)C(=O)N[C@H](C(=O)N[C@H](C(=O)N[C@@H](CC(=O)O)C(=O)O)C(C)C)C(C)C | inactive | 
40 | C=C[C@@H]1CN2CCC1C[C@@H]2C(O)c1ccnc2ccc(OC)cc12 (stereo not given in full) | inactive | 
